In PubChem BioAssay one finds inhibition of viability data, which are given here for 38 compounds.

Unmarked numbers belong to inactive results. The source made the active and inactive calls.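 The calls were made as follows: active = compounds that lower survival of HCT116 colon cancer cells in the luminescence readout, no numeric limit stated; inactive = the rest.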

The test can be described thus: HCT116 colon cancer cell growth inhibition, primary screen, CellTiter-Glo luminescence, NPC library (AID 1117342). To be noted: at 20 µM (top of the series).
As for `C[C@H](N)[C@H](O)c1cccc(O)c1`, the inhibition of viability is -3.1%.

As to `CN(Cc1cc(Br)cc(Br)c1N)C1CCCCC1`, the inhibition of viability was 80.7% (active).

Regarding `CC(=O)Nc1ccccc1`, the inhibition of viability was 2.3%.

For the compound `CC(=O)Nc1ccc(S(=O)(=O)Nc2ccc([N+](=O)[O-])cc2)cc1`, the inhibition of viability was -1.57%.

As for `CCCOc1ccc2nc(NC(=O)OC)[nH]c2c1`, the inhibition of viability was 57.5% (active).

On to `CN(C)CCOC(=O)C(c1ccccc1)C1(O)CCCC1` (stereo not drawn), for which the inhibition of viability was 50.1% (active).

For the compound `Cc1cc(O)cc(C)c1Cl`, the inhibition of viability is 18.1%.

In the case of `CCCCCCc1ccc(O)cc1O`, the inhibition of viability was 41.8%.

Regarding `Nc1ncnc2nc[nH]c12`, the inhibition of viability was -30.2%.

On to `CC(N)C(=O)OC(C)(C)Cc1ccc(Cl)cc1` (stereo not drawn), for which the inhibition of viability is 50% (active).

As for `COc1c2occc2c(OC)c2c(=O)cc(C)oc12`, the inhibition of viability is -7.6%.

Regarding `CC1=C(C(=O)O)N2C(=O)[C@@H](NC(=O)[C@H](N)c3ccc(O)cc3)[C@H]2SC1`, the inhibition of viability is 7.3%.

Consider `COc1ccc(NS(=O)(=O)c2ccc(N)cc2)nn1`, for which the inhibition of viability is -7.97%.

As for `NC[C@H]1O[C@H](O[C@H]2[C@H](O)[C@@H](O[C@H]3O[C@H](CO)[C@@H](O)[C@H](N)[C@H]3O)[C@H](N)C[C@@H]2N)[C@H](N)[C@@H](O)[C@@H]1O`, the inhibition of viability was 9.9%.

With `CCCCc1nc(Cl)c(CO)n1Cc1ccc(-c2ccccc2-c2nn[nH]n2)cc1`, the inhibition of viability is -10.5%.

On to `CC(=O)Oc1cccc(O)c1`, for which the inhibition of viability is 3.03%.

Regarding `COc1ccc(C(=O)c2ccccc2)c(O)c1`, the inhibition of viability is 14.4%.

Regarding `O=C(N[C@H](CO)[C@H](O)c1ccc([N+](=O)[O-])cc1)C(Cl)Cl`, the inhibition of viability was -1.7%.

Take `CCN(CC)CCOC(=O)C(c1ccccc1)C1CCCCC1` (stereo not drawn): the inhibition of viability was 25%.

As for `Nc1c2ccccc2nc2ccccc12`, the inhibition of viability is 105% (active).

For `Oc1c(Br)cc(Br)c2cccnc12`, the inhibition of viability is 96.7% (active).

As to `C[N+]12CCC(CC1)C(OC(=O)C(O)(c1ccccc1)c1ccccc1)C2` (stereo not drawn), the inhibition of viability is 10.6%.

As for `CC(=O)Nc1c(I)cc(I)c(C(=O)O)c1I`, the inhibition of viability was 4.5%.

`Cc1c(NC(C)C)c(=O)n(-c2ccccc2)n1C`: the inhibition of viability is -11%.

On to `COc1ccc2cc3[n+](cc2c1OC)CCc1cc2c(cc1-3)OCO2`, for which the inhibition of viability was 84% (active).

With `NC(N)=N/N=C/c1c(Cl)cccc1Cl`, the inhibition of viability was 80.7% (active).

Take `CCN(CC)C(=O)c1cccc(C)c1`: the inhibition of viability was -3.2%.

Turning to `CC(=O)OCC(COC(C)=O)OC(C)=O`, the inhibition of viability is -1.2%.

Consider `CC1(C)OC(=O)NC1=O`, for which the inhibition of viability is 17.4%.

For `COc1cnc(NS(=O)(=O)c2ccc(N)cc2)nc1`, the inhibition of viability is -7.43%.

For `CCCCC(CC)CN1CN(CC(CC)CCCC)CC(C)(N)C1` (stereo not drawn), the inhibition of viability was 102% (active).

As for `Cc1[nH]c(C)c(Cl)c(=O)c1Cl`, the inhibition of viability is 6.55%.

For `Cc1nnc(NS(=O)(=O)c2ccc(N)cc2)s1`, the inhibition of viability was 0.2%.

For the compound `Nc1ccc(C(=O)O)cc1`, the inhibition of viability was -6.1%.

Take `Nc1nccs1`: the inhibition of viability is 25.5%.

Regarding `COc1ccc(-c2cc(C(F)F)nn2-c2ccc(S(N)(=O)=O)cc2)cc1F`, the inhibition of viability is 22.3%.

For the compound `NC(=O)c1ccc([N+](=O)[O-])cc1Cl`, the inhibition of viability is 42.7%.

For the compound `CCC(=O)O[C@H]1[C@H](O[C@@H]2[C@@H](C)[C@H](O[C@H]3C[C@@](C)(OC)[C@@H](O)[C@H](C)O3)[C@@H](C)C(=O)O[C@H](CC)[C@@](C)(O)[C@H](O)[C@@H](C)C(=O)[C@H](C)C[C@@]2(C)O)O[C@H](C)C[C@@H]1N(C)C`, the inhibition of viability was 3.15%.
